Consider 39 compounds from PubChem BioAssay (EPA / NIEHS).

Records with an inconclusive call do not appear. Activity calls are given as the source filed them. Rule for the calls: active = hit-call score of the fitted dose curve at least 0.9, where 1 is the maximum; inconclusive = response in the unintended direction; inactive = score below 0.9.

Chain of human RAR-related Orphan Receptor beta (RORb), RORB (gene 6096) (Q92753 whole entry, looked up, the tested form may be a part): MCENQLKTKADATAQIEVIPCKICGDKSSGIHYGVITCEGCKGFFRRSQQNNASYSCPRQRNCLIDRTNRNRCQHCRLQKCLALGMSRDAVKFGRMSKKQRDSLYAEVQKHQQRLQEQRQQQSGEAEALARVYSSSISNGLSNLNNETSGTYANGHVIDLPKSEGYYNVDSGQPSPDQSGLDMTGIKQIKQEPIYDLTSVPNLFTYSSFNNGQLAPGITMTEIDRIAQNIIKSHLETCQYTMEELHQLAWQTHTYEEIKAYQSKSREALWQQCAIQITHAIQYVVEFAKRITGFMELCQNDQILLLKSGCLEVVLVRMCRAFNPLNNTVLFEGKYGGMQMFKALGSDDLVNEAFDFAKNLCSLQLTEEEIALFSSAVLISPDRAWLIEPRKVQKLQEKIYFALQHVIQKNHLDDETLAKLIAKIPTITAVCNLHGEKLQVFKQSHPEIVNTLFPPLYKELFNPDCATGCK
Chain of Peroxisome proliferator-activated receptor gamma (Homo sapiens) (P37231 whole entry, looked up): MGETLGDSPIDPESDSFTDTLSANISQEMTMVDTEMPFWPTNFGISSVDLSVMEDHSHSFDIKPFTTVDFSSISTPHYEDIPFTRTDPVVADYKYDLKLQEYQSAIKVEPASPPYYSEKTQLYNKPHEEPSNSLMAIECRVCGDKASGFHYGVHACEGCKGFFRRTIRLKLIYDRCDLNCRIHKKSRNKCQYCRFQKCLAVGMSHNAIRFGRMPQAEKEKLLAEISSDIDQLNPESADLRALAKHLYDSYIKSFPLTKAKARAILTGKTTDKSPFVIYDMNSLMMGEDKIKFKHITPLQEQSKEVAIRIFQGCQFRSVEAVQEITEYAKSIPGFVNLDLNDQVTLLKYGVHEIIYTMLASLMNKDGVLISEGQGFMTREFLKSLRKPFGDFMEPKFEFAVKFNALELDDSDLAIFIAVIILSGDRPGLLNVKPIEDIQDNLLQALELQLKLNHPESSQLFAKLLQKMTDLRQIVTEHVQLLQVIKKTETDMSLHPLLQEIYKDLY
Chain of human Retinoic Acid Receptor gamma (RARg), RARG (gene 5916) (P13631 whole entry, looked up): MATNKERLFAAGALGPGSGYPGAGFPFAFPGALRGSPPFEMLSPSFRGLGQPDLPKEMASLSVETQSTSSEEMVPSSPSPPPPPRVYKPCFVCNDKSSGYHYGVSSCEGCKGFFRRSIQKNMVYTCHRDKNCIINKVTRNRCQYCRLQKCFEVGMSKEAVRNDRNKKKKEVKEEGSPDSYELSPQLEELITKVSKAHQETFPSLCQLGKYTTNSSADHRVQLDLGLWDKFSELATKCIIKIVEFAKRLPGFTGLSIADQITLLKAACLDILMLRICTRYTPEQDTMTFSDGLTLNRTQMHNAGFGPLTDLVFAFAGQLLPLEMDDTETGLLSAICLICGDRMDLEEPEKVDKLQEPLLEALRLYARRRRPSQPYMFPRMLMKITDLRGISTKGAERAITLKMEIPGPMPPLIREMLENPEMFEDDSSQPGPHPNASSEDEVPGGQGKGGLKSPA

One experiment addresses Peroxisome proliferator-activated receptor gamma (Homo sapiens) (UniProt P37231). Put plainly: ATG_PPARg_TRANS: Attagene TRANS-FACTORIAL HepG2 Assay for human Peroxisome Proliferator-activated Receptor-gamma (PPARg) (AID 2283007). The procedure, abridged:
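Twenty-four hours after chemical dosing of transiently transfected HepG2 cells, isolated RNA was converted to cDNA, reporter sequences amplified and 6-FAM-labelled, then HpaI-digested and analysed by capillary electrophoresis. Signal increase against DMSO was fitted.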
Turning to `COP(=O)(O)OC`, the compound was called inactive. In the case of `Cc1ccc(O)cc1C`, the compound was classed as inactive.

`C/C(=N\NC(=O)Nc1cc(F)cc(F)c1)c1ncccc1C(=O)O`: the result was inactive. In general, AC50 refers to the concentration giving half of the maximal activity seen. As to `O=P(Oc1ccccc1)(Oc1ccccc1)Oc1ccccc1`, the AC50 was 5.5 µM (active). Regarding `COC(N)=O`, the outcome was inactive.

On to `O=P(OCC(Br)CBr)(OCC(Br)CBr)OCC(Br)CBr` (centres undefined), for which the AC50 was 2.68 µM (active).

For `CC(O)C#N` (centres undefined), the call was inactive.

`CCOP(=S)(OCC)SCS(=O)(=O)CC`: the result was inactive. Consider `c1ccc2c(c1)sc1ccccc12`, for which the compound was classed as inactive. On to `CCOP(=S)(NC(C)C)Oc1ccccc1C(=O)OC(C)C` (centres undefined), for which the AC50 is 8.99 µM (active). On to `O=c1[nH]c2ccccc2c(=O)o1`, for which the result was inactive. In the case of `Clc1ccc(Oc2ccccc2)cc1`, the call was inactive. Consider `C=CC(=O)OCC(F)(F)C(F)F`, for which the AC50 was 3.8 µM (active).

The next experiment deals with Nuclear receptor subfamily 1 group I member 2 (Homo sapiens) (UniProt O75469). Put plainly: ATG_PXR_TRANS: Attagene TRANS-FACTORIAL HepG2 Assay for human Pregnane X Receptor (PXR) (AID 2283008). The procedure, abridged: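 Measures mRNA induction of a GAL4-UAS-driven reporter in human HepG2 cells transiently expressing PXR fused to Gal4, following 24 h treatment. DMSO served as negative control and baseline.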
Chain of Nuclear receptor subfamily 1 group I member 2 (Homo sapiens) (O75469 whole entry, looked up, the tested form may be a part): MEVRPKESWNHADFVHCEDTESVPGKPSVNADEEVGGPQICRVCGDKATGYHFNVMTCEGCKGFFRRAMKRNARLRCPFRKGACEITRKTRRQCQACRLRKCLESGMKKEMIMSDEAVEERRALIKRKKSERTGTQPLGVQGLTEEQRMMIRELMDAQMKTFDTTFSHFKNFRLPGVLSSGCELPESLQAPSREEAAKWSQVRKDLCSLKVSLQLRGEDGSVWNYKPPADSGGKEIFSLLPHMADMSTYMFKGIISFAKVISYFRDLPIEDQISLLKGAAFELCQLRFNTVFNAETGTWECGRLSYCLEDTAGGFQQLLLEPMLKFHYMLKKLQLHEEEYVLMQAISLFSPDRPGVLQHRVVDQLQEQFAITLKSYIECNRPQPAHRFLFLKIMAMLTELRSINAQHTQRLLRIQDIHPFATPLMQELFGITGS
Turning to `O=C(O)C1C(C(=O)O)C2(Cl)C(Cl)=C(Cl)C1(Cl)C2(Cl)Cl` (centres undefined), the call was inactive. For the compound `c1nc[nH]n1`, the compound was classed as inactive.

For `COP(=O)(O)OC`, the AC50 was 27.2 µM (active).

As to `O=[N+]([O-])c1cc(Cl)ccc1Cl`, the compound was classed as inactive. As for `CCN(CC)c1ccccc1`, the outcome was inactive.

For the compound `O=P1(N(CCCl)CCCl)NCCCO1` (centres undefined), the outcome was inactive.

For the compound `O=C(O)C(F)(F)OC(F)(F)C(F)(F)OC(F)(F)C(=O)O`, the compound was classed as inactive. Regarding `Cn1[nH]nnc1=S`, the call was inactive.

Regarding `CCCCN(CCCC)N=O`, the outcome was inactive. In the case of `C/C(=N\NC(=O)Nc1cc(F)cc(F)c1)c1ncccc1C(=O)O`, the compound was classed as inactive. With `O=P(Oc1ccccc1)(Oc1ccccc1)Oc1ccccc1`, the half-maximal activity concentration (AC50) is 0.693 µM (active).

For the compound `N#Cc1cc([N+](=O)[O-])ccc1N`, the call was inactive.

`O=c1ssc(Cl)c1Cl`: the result was inactive. As to `CCCCN(CCCC)SN(C)C(=O)Oc1cccc2c1OC(C)(C)C2`, the AC50 is 16 µM (active). Regarding `OCC(F)(F)OC(F)(F)C(F)(F)OC(F)(F)C(F)(F)OC(F)(F)CO`, the call was inactive. Still for that read-out and setting: next, `Oc1ccccc1Br`: “inactive”. Take `Nc1ccc([N+](=O)[O-])cc1Cl`: the compound was called inactive. Take `Oc1ccc(I)cc1`: the call was inactive. Turning to `O=P(OCC(Br)CBr)(OCC(Br)CBr)OCC(Br)CBr` (centres undefined), the AC50 is 0.224 µM (active). For the compound `CCOP(=S)(OCC)SCS(=O)(=O)CC`, the concentration at half-maximal activity (AC50) was 5.73 µM (active).

Consider `CCCCc1ccc(O)cc1`, for which the outcome was inactive. With `Cc1ccc([N+](=O)[O-])cc1C`, the outcome was inactive. Still for that read-out and setting: then `c1ccc2c(c1)sc1ccccc12`, with “inactive”.

Turning to `CCOP(=S)(NC(C)C)Oc1ccccc1C(=O)OC(C)C` (centres undefined), the AC50 is 0.599 µM (active). Regarding `O=S1(=O)OCC2C(CO1)C1(Cl)C(Cl)=C(Cl)C2(Cl)C1(Cl)Cl` (centres undefined), the half-maximal activity concentration (AC50) is 2.37 µM (active).

In the case of `O=c1[nH]c2ccccc2c(=O)o1`, the compound was classed as inactive. For `CCOP(=S)(S)OCC`, the call was inactive. Consider `Clc1ccc(Oc2ccccc2)cc1`, for which the compound was classed as inactive. On to `C=CC(=O)OCC(F)(F)C(F)F`, for which the outcome was inactive. With `CCOC(=O)c1ccccc1N`, the compound was classed as inactive. Take `CC(=O)CCc1ccc2c(c1)OCO2`: the call was inactive. Turning to `c1ccc(OP(Oc2ccccc2)Oc2ccccc2)cc1`, the compound was classed as inactive.

The target of a further experiment is human Retinoic Acid Receptor gamma (RARg), RARG (gene 5916) (UniProt P13631). Put plainly: ATG_RARg_TRANS: Attagene TRANS-FACTORIAL HepG2 Assay for human Retinoic Acid Receptor gamma (RARg) (AID 2283009). The procedure, abridged:
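Transient transfection of HepG2 with multi-reporter constructs, then 24 h chemical treatment. Total RNA isolated, reverse-transcribed, PCR-amplified, fluorescently labelled and resolved by capillary electrophoresis; activity scored as mRNA induction versus DMSO.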
Take `COP(=O)(O)OC`: the call was inactive. For `Cc1ccc(O)cc1C`, the outcome was inactive. Still for that read-out and setting: then `OCC(F)(F)OC(F)(F)C(F)(F)OC(F)(F)C(F)(F)OC(F)(F)CO`, with “inactive”. With `CCOP(=S)(OCC)SCS(=O)(=O)CC`, the compound was classed as inactive. `CCCCc1ccc(O)cc1`: the call was inactive.

In the case of `c1ccc2c(c1)sc1ccccc12`, the result was inactive. As to `O=S1(=O)OCC2C(CO1)C1(Cl)C(Cl)=C(Cl)C2(Cl)C1(Cl)Cl` (centres undefined), the call was inactive. For the compound `O=c1[nH]c2ccccc2c(=O)o1`, the compound was classed as inactive. Turning to `C=CC(=O)OCC(F)(F)C(F)F`, the compound was classed as inactive.

A further experiment has as its target human RAR-related Orphan Receptor beta (RORb), RORB (gene 6096) (UniProt Q92753). Briefly: ATG_RORb_TRANS: Attagene TRANS-FACTORIAL HepG2 Assay for human RAR-related Orphan Receptor beta (RORb) (AID 2283010). Put shortly:
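Readout is reporter-gene mRNA induction, detected as fluorescence after RT-PCR and capillary electrophoresis, fitted for gain of signal against DMSO controls. Transiently transfected HepG2 liver cells carrying GAL4-UAS reporter constructs were treated for 24 hours.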
Take `O=C(O)C1C(C(=O)O)C2(Cl)C(Cl)=C(Cl)C1(Cl)C2(Cl)Cl` (centres undefined): the compound was classed as inactive. Consider `CC(Cl)CN(C)C` (centres undefined), for which the result was inactive. With `Cc1ccc(C(=O)Cl)cc1`, the compound was classed as inactive. The same measure, in the same setting: then `Cn1[nH]nnc1=S`, with “inactive”; and `O=C(O)CF`, with “inactive”; and `C/C(=N\NC(=O)Nc1cc(F)cc(F)c1)c1ncccc1C(=O)O`, with “inactive”. Turning to `O=c1ssc(Cl)c1Cl`, the outcome was inactive.

With `Cc1ccc(N)cc1N`, the compound was classed as inactive. Take `CCOP(=S)(S)OCC`: the outcome was inactive. As for `CCOC(=O)c1ccccc1N`, the compound was classed as inactive.
